# Only a selection was taken, and hits are over-represented in it overall.
# Shiga toxin inh = blocks Shiga toxin action in Vero cells; Vero cells, Shiga toxin protein synthesis inhibition reporter; inhibition, % at 38.7 µM; 290,000 compounds, 9.2% hits; in the data active = inhibition mostly above about 28%, no sharp cut-off; inactive = mostly below about 43%; also: 0% is about no effect
# RE007 growth inh = less growth of the S. pombe RE007 Vpr strain; S. pombe RE007 Vpr strain, BacTiter-Glo ATP luminescence, 24 h; Potency, µM (series often up to 92.2 µM), for the others: top-dose activity change, negative = less growth, most hits filed as inhibitors; 360,000 compounds, 0.21% hits; active = well fitted falling curve with a large enough effect; inconclusive = small, poorly fitted or top-dose-only effect; inactive = no such curve, though single readings can be large or run the other way; also: potency is read from the fitted curve at half-maximal effect; % is scaled to controls: 0 for no effect and ±100 for the full control effect; nearly all actives have a fitted effect of over 50% in size
#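 Fission yeast RE007 carrying one integrated HIV-1 vpr copy, seeded at OD 0.01 in PMG+AL medium with 23 nL pinned compound. Grown 24 h at 30 degrees; viability read by BacTiter-Glo luminescence after 5 min.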
# Tb PYK inh = inhibitors of Trypanosoma brucei pyruvate kinase; Q57TT1; TbPYK enzyme, Kinase-Glo Plus ATP luminescence, 45 min; Potency, µM (titrated, usually from 76.8 µM), without a hit: top-dose activity, negative = inhibition, actives largely listed as inhibitors; 410,000 compounds, 0.12% hits; also: potency is read from the fitted curve at half-maximal effect; % is scaled to controls: 0 for no effect and ±100 for the full control effect; nearly all actives have a fitted effect of over 50% in size
#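 Readout: single end-point luminescence (Kinase-Glo Plus, 10 min). Reaction conditions were TbPYK/substrate plus 130 uM ADP, 45 min at RT, pH 7.2 TEA buffer. No-enzyme wells served as controls, and data were normalized before concentration-response fitting.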
# FBPA Giardia inh = blocks Giardia fructose-bisphosphate aldolase activity; purified Giardia FBPA; 290,000 compounds, 0.71% hits; Potency, µM (series often up to 59.6 µM), inactives show at the top dose activity, negative = inhibition, most hits filed as inhibitors; AID 2451; A8B2U2; also: potency is read from the fitted curve at half-maximal effect; % is scaled to controls: 0 for no effect and ±100 for the full control effect; nearly all actives have a fitted effect of over 55% in size
#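 Giardia FBPA (40 nM reagent) was preincubated 10 min at RT with compound (up to 57.5 uM final), then substrate plus GAPDH/TPI/NAD/arsenate coupling system with diaphorase/resazurin was added; resorufin fluorescence (525/598 nm) was read after 20 min.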
# CHX counter = counter-screen hit for Shiga toxin inhibitors, cycloheximide | AID 2314 | max response, % | cell reporter, cycloheximide protein synthesis inhibition counterscreen | 300,000 compounds, 12% hits; in the data active = max response mostly above about 13%, no sharp cut-off; inactive = mostly below about 14%; also: read at 38.3 µM for the half of the compounds with a filed dose; 0% is about no effect
# LmPK inh = blocks Leishmania mexicana pyruvate kinase activity; 290,000 compounds, 0.37% hits; Potency, µM (titrated, usually from 57.5 µM), for the others: at the highest dose activity change, negative = inhibition, actives largely listed as inhibitors; AID 1721; purified LmPK, Kinase-Glo ATP luminescence, 1 h; also: potency is read from the fitted curve at half-maximal effect; % is scaled to controls: 0 for no effect and ±100 for the full control effect
# Target sequence (Q27686 whole entry, looked up): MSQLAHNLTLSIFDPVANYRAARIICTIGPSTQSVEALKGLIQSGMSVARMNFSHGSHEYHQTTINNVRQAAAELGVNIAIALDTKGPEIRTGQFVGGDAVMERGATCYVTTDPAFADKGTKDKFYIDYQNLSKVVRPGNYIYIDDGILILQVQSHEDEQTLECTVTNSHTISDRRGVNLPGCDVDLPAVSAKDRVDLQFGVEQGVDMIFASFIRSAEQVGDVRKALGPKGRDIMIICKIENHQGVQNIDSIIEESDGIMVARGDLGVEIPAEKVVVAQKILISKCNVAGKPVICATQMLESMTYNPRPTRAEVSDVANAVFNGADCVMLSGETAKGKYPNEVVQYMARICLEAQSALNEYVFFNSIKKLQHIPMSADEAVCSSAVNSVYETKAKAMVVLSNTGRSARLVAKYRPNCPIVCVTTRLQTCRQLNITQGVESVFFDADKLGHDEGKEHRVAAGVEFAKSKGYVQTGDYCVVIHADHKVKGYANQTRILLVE
#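 Purified LmPK (0.1 nM) converted ADP (0.1 mM) to ATP with PEP (0.5 mM) in imidazole buffer pH 7.2 with KCl and MgCl2, 1 h at room temperature. ATP was read by Kinase-Glo luminescence; data normalized to uninhibited and no-enzyme controls.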
# Starred values were filed as active, the others as inactive; ? = inconclusive; nt = no result given; [ ] = dose if it differs, or a comment. Unless noted, calls follow the shape of the dose curve; as a rule, active = well fitted curve in the direction sought with a large enough effect; inconclusive = small, poorly fitted or top-dose-only effect, or another doubt; inactive = no such curve, though single readings can be large; an effect the other way counts as inactive or inconclusive.
SMILES,Shiga toxin inh,RE007 growth inh,Tb PYK inh,FBPA Giardia inh,CHX counter,LmPK inh
O=C(Nc1ccc(F)cc1)c1ccc(Cn2cnnn2)cc1,32,-8%,8%,1%,16*,-11%
COc1ccc(-c2cc(C(=O)OCC(=O)NC3CC3)c3ccccc3n2)cc1,nt,1%,-2%,nt,nt,nt
O=C(Nc1nnc(-c2ccccc2Cl)o1)c1ccc(S(=O)(=O)N2CCCCCC2)cc1,-1,?,0%,?,1,-2%
CC(=O)c1cccc(NC(=O)c2ccc(Cl)c(S(=O)(=O)N3CCOCC3)c2)c1,nt,nt,-2%,nt,nt,nt
O=C(Nc1ccccc1N1CCCC1)c1cc(Cl)ccc1Cl,-4,-6%,-3%,1%,-2,3%
CC1=NN(C(N)=S)C(=O)C1N=Nc1ccc(C)c(Br)c1 (configuration not stated),59*,-12%,0%,23%,36*,-2%
CCCCCn1nc(C)c(/C=N\NC(=O)c2cc(C)oc2C)c1C,44*,-6%,1%,0%,18*,0%
COc1cc(OC)c(C(=O)OCC(=O)NC2CCCC2)cc1OC,-11,-2%,0%,-9%,12,-4%
O=C(Nc1nc2ccc(F)cc2s1)c1ccccn1,26,14µM*,?,?,-1,18µM*
CC(/C=C/c1ccccc1F)=N\NC(=O)c1ccccc1,160*,9%,2%,-28%,55*,-5%
COc1cccc(/C=N/NC(=O)c2[nH]nc3c2CCc2ccccc2-3)c1,-8,-8%,7%,-1%,-3,1%
CNC(=S)NCCc1ccccc1,34,-1%,-2%,5%,-2,-8%
C/C(=N\NC(=O)c1c(Br)c(C)nn1C)c1cccc(NC(=O)C2CCC2)c1,25,-9%,6%,0%,12,-4%
O=C(C[n+]1cc(-c2ccc(Br)cc2)n2c1CCCCC2)c1ccccc1,-12,-2%,2%,7%,-3,0%
O=C(O)Cn1cnc2c(oc3ccccc32)c1=O,-5,-12%,2%,6%,4,0%
Cc1ccc(NC(=O)CSc2ncn[nH]2)cc1,36,3%,0%,-4%,14*,9%
Cc1[nH]c2ccc(C(=O)N3CCCCC3)cc2c1C,107*,3%,-2%,1%,39*,-5%
O=C(Nc1ccccc1)c1ccn[nH]1,94*,-3%,-10%,nt,38*,-17%
Cc1ccc2ccc(S(=O)(=O)NCc3ccccn3)cc2c1,39*,5%,0%,1%,19,12%
CC(C)(C)NC(=O)CN(C(=O)C(=O)Nc1ccc2c(c1)OCCO2)C1CC1,16,10%,-9%,6%,-3,-1%
Cc1ccc(CNC(=O)C2CCC(=O)N(CCc3ccc(Cl)cc3)C2)cc1 (configuration not stated),85*,21%,2%,0%,46*,-3%
O=S(=O)(c1ccc(Cl)cc1)c1nnn2c1nc(NCc1ccccc1)c1sccc12,nt,nt,2%,nt,nt,nt
CCOC(=O)c1ccc(NCc2cccnc2)cc1,45,-7%,-2%,9%,15*,6%
CC(=O)CSc1nc2cc3c(cc2cc1C#N)OCCO3,32,-7%,-4%,?,14,7%
Cc1ccc2c(c1)c(=O)c(C(=O)c1ccc3c(c1)OCO3)cn2Cc1ccc(Cl)cc1,nt,nt,-9%,nt,nt,nt
S=c1[nH]nc(Cc2cccs2)n1-c1ccccc1Cl,-8,10%,?,-4%,-1,10µM*
Cc1cccc(NC(=O)CSc2cn(CC(=O)N3CCC(C)CC3)c3ccccc23)c1C,nt,nt,3%,nt,nt,nt
COCCOCCO,nt,nt,-8%[157 µM],nt,nt,nt
CCOc1ccc(C(C)C)cc1S(=O)(=O)Nc1cccc(-c2ccc(N3CCOCC3)nn2)c1,nt,nt,0%,nt,nt,nt
CCOc1ccc(NC(=O)c2ccc(NC(=S)NC3CC3)cc2)cc1,51*,-12%,-6%,4%,11,3%

# Source: PubChem
